# Targets with a hit are over-represented here; the source holds about 8,800 in all. About 0.5% of all pairs of compound and target were hits. Values without a mark were called inactive.
# What was measured:
# Test in all cases: log2 fold change, soluble protein after heating vs DMSO (PISA); higher = thermal stabilisation; K562 lysate, 10 uM; active = over 0.2 and 3.5 SD of the protein, either way, in both replicates (recomputed)
# [1] = compound: NCC(=O)Nc1ccc(-n2nc(C(F)(F)F)cc2-c2ccc3c(ccc4ccccc43)c2)cc1
# Outline: (§1)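 Thermal stability, expressed as log-two fold change relative to solvent controls, is given from duplicates. Crude K562 extract in PBS pH 7.4 with 1 mM MgCl2, at 1 mg/mL protein, was treated with 10 μM compound for 30 min and heated in aliquots for 3 min across 48°C-58°C. After pooling, adjustment to 0.5% NP-40 at 4°C and centrifugation at 21,000xg for 90 min, supernatant protein was measured by TMTpro 16plex LC-MS/MS with channel sums equalised.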
# vorinostat = compound: O=C(CCCCCCC(=O)Nc1ccccc1)NO [vorinostat]
# Outline: as §1
# silmitasertib = compound: O=C(O)c1ccc2c(c1)nc(Nc1cccc(Cl)c1)c1ccncc12 [silmitasertib]
# Outline: as §1
# [2] = compound: O=C1NC(=O)C(c2cnc3ccccn23)=C1c1cn2c3c(cc(F)cc13)CN(C(=O)N1CCCCC1)CC2
# Outline: as §1
# entospletinib = compound: c1cn2cc(-c3ccc4cn[nH]c4c3)nc(Nc3ccc(N4CCOCC4)cc3)c2n1 [entospletinib]
# Outline: as §1
# Sequence of UniProt Q9BT25 (Q9BT25 whole entry, looked up): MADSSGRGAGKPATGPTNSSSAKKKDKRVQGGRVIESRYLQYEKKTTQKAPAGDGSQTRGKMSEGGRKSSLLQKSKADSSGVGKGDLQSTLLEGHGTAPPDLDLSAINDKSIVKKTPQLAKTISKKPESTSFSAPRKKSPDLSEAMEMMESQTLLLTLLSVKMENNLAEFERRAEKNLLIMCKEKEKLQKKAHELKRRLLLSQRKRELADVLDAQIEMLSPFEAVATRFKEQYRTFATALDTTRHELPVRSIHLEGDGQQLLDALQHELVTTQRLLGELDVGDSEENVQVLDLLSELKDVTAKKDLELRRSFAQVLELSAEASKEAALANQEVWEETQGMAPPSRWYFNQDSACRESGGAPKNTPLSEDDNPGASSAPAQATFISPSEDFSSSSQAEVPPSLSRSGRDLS
# Sequence of UniProt P25098 (P25098 whole entry, looked up): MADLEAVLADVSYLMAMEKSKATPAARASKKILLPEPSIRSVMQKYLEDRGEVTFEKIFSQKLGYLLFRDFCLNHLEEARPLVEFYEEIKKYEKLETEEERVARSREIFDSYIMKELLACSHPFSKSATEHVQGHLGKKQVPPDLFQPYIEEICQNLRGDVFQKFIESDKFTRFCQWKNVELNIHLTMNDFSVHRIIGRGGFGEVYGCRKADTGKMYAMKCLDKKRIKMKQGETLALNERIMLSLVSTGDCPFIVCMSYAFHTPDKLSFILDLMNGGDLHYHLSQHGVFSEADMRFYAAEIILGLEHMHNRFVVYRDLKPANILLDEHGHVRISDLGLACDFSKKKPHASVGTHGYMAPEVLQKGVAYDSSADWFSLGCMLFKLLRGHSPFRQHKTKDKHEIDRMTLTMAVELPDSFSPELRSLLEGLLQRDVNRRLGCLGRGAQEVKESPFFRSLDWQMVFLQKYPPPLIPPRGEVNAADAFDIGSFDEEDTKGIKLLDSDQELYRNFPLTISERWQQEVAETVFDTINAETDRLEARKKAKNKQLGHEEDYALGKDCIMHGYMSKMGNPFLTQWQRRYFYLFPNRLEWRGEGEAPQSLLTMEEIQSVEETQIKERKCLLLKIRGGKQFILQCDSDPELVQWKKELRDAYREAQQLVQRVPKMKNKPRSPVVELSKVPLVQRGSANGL
# Sequence of UniProt P52789 (P52789 whole entry, looked up): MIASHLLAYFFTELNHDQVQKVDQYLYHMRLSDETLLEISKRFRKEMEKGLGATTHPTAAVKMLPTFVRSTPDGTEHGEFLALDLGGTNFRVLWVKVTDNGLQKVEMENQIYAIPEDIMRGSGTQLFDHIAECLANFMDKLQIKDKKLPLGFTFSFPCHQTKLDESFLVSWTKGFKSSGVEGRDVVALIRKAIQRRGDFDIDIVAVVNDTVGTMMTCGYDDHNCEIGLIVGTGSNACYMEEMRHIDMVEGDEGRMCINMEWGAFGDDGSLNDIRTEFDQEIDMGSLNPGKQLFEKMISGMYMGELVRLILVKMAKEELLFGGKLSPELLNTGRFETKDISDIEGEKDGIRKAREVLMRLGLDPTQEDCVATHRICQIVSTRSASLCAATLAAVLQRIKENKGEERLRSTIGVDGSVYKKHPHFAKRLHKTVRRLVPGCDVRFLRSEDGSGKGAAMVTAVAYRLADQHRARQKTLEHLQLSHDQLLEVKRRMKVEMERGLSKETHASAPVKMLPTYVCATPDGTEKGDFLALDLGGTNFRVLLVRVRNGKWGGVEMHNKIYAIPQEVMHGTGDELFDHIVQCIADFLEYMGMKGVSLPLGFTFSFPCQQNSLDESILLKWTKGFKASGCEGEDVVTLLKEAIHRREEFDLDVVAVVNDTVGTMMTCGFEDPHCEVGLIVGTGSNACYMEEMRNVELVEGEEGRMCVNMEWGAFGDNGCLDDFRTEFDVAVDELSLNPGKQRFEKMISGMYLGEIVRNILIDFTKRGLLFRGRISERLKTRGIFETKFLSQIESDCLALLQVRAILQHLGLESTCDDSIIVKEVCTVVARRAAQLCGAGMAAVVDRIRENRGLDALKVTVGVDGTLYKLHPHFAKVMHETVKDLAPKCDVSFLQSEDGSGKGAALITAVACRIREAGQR
# Sequence of UniProt Q8WVV9 (Q8WVV9 whole entry, looked up): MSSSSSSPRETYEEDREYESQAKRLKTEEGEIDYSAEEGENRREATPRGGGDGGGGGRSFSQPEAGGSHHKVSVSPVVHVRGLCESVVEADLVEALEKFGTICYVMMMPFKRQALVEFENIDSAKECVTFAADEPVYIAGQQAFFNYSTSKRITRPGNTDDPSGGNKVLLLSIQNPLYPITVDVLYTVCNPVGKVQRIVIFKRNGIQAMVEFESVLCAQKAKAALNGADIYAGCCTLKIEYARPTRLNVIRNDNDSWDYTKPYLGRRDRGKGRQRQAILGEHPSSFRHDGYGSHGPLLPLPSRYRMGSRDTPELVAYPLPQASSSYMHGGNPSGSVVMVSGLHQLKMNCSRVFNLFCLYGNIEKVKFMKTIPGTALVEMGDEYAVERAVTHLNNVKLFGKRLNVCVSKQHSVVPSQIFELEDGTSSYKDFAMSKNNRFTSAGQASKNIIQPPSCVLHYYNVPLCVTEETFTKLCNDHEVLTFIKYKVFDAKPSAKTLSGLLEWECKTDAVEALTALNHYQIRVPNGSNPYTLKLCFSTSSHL
# Sequence of UniProt O75367 (O75367 whole entry, looked up): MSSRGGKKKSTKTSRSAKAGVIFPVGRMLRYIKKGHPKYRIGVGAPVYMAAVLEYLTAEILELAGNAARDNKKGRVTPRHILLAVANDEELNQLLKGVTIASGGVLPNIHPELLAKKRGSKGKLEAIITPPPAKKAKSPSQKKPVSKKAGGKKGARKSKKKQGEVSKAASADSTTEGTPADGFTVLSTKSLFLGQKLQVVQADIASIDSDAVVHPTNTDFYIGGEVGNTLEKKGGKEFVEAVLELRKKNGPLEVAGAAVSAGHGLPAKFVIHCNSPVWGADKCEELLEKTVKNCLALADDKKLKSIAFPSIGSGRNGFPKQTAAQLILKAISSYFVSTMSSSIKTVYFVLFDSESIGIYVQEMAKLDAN
# Sequence of UniProt P50053 (P50053 whole entry, looked up): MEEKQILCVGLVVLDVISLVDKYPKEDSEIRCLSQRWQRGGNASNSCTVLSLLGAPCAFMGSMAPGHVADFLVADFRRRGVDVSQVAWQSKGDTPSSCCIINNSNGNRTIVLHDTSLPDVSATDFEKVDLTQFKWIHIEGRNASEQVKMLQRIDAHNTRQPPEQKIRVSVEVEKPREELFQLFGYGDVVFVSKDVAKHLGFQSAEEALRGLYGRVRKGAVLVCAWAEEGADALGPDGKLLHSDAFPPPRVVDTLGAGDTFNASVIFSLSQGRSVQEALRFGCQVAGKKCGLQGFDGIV
# Sequence of UniProt O60547 (O60547 whole entry, looked up): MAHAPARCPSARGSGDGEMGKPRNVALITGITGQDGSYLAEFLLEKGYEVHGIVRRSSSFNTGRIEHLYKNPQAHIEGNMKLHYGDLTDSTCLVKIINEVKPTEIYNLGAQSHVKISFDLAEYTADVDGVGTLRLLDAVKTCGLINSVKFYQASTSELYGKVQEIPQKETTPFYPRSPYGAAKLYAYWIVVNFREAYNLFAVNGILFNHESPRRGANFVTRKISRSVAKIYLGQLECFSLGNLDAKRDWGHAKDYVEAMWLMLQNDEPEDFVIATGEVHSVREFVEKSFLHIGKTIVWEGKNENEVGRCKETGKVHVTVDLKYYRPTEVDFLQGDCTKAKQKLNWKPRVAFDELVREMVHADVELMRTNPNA
# Sequence of UniProt Q9H6K1 (Q9H6K1 whole entry, looked up): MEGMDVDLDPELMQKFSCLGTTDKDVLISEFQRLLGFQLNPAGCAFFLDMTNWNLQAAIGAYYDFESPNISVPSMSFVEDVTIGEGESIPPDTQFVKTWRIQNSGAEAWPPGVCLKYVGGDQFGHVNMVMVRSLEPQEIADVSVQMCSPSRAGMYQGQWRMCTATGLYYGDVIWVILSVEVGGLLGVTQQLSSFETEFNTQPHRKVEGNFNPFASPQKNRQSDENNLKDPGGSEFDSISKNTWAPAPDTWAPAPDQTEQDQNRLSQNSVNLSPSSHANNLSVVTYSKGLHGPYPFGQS
# Sequence of UniProt P09211 (P09211 whole entry, looked up): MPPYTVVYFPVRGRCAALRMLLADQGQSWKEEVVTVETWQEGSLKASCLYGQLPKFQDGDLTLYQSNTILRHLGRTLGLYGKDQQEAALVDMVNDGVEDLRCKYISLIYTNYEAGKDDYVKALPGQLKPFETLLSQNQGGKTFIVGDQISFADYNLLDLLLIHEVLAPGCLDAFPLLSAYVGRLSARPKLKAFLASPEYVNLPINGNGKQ
# Sequence of UniProt P62873 (P62873 whole entry, looked up): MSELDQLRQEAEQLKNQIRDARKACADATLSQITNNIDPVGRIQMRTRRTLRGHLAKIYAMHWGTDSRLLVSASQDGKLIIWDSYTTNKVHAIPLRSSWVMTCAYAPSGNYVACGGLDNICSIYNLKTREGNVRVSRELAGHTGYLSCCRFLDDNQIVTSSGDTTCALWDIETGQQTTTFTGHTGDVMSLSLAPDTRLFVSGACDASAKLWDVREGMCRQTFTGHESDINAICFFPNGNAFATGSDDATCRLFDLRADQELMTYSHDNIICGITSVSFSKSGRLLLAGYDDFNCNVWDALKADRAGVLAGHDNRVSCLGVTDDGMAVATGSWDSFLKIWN
# Sequence of UniProt Q53GQ0 (Q53GQ0 whole entry, looked up): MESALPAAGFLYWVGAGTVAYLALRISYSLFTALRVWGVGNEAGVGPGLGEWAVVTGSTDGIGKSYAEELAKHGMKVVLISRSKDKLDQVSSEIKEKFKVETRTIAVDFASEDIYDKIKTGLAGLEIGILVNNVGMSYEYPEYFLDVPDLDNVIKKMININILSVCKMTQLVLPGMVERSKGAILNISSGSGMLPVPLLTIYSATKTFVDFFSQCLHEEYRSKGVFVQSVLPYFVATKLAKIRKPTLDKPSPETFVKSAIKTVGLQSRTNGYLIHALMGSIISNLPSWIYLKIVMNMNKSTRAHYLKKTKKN
Target,log2 fold change [1],log2 fold change (vorinostat),log2 fold change (silmitasertib),log2 fold change [2],log2 fold change (entospletinib)
HADHB (UniProt P55084),0.047,-0.199,-0.033,0.269,0.063
IRAK1 (UniProt P51617),-0.073,-0.359 (active),0.205,-0.014,0.232
KHDRBS1 (UniProt Q07666),0.005,-0.583 (active),0.018,0.016,0.008
IMPDH2 (UniProt P12268),0.002,-1.14 (active),0.004,0.004,0.014
GNB1 (UniProt P62873),0.026,0.064,0.041,-0.037,0.054
HNRNPM (UniProt M0R019),-0.198,,,,
GMDS (UniProt O60547),0.027,-0.309 (active),0.041,-0.016,0.032
HAUS8 (UniProt Q9BT25),0.083,-0.38 (active),0.022,0.018,-0.051
HNRNPD isoform 2 (UniProt Q14103),0.018,0.155,0.009,0.063,-0.006
KHK isoform 2 (UniProt P50053),0.035,0.045,0.018,-0.053,0.033
H2AFY (UniProt O75367),0.008,0.142,-0.029,-0.02,0.079
ILRUN (UniProt Q9H6K1),0.002,-0.047,0.001,-0.01,-0.013
IARS (UniProt P41252),0.014,-0.325 (active),0.046,-0.008,0.031
ICAM2 (UniProt P13598),-0.016,0.148,-0.029,-0.021,-0.018
GUSB (UniProt P08236),0.021,0.043,0.015,-0.026,-0.029
INTS8 (UniProt Q75QN2),-0.012,-0.401 (active),0.071,-0.016,0.054
HIST2H2BC (UniProt Q6DN03),0.018,0.133,-0.098,-0.019,-0.062
GTF3C3 (UniProt Q9Y5Q9),-0.007,-0.291 (active),0.018,0.011,-0.052
HEATR3 (UniProt Q7Z4Q2),-0.03,-0.5 (active),0.013,-0.017,-0.006
KDM5B isoform 2 (UniProt Q9UGL1),0.11,0.085,-0.018,0.116,-0.037
GLUD2 (UniProt P49448),0.297 (active),0.096,0.022,0.026,-0.084
HECW2 (UniProt Q9P2P5),-0.018,-0.058,0.011,-0.004,-0.09
GSTP1 (UniProt P09211),-0.011,-0.352 (active),0.127,0.04,-0.001
HK2 (UniProt P52789),-0.018,-0.443 (active),0.038,0.007,0.022
ILKAP (UniProt Q9H0C8),-0.05,-0.288 (active),0.053,-0.024,-0.001
IARS2 (UniProt Q9NSE4),-0.002,0.079,-0.01,-0.021,0.01
HS1BP3 (UniProt Q53T59),0.03,0.139,-0.038,-0.027,-0.033

Target,log2 fold change [1],log2 fold change (vorinostat),log2 fold change (silmitasertib),log2 fold change [2],log2 fold change (entospletinib)
IRF2BPL (UniProt Q9H1B7),-0.018,-0.324 (active),0.02,0.006,-0.065
HNRNPH2 (UniProt P55795),-0.008,-0.243 (active),0.005,-0.054,0.002
GTF2H4 (UniProt Q92759),0.01,-0.24 (active),-0.021,-0.021,0.046
INTS1 (UniProt Q8N201),0.014,-0.409 (active),0.027,-0.034,0.003
HELQ (UniProt Q8TDG4),-0.003,0.001,0.076,0.017,-0.103
HSPB1 (UniProt P04792),0.019,-0.013,-0.027,-0.001,0.013
KDM5C (UniProt P41229),0.039,-0.282 (active),0.015,0,0.003
H3-3A (UniProt P84243),0.021,-0.077,0,0.026,-0.035
H4C1 (UniProt P62805),0.043,0.09,0.007,-0.038,-0.057
HSD17B12 (UniProt Q53GQ0),0.025,-0.009,-0.05,-0.078,0.041
GSTCD (UniProt Q8NEC7),-0.025,-0.356 (active),0.024,-0.027,-0.066
KCT2 (UniProt Q8NC54),0.015,0.157,0.005,-0.04,-0.026
HNRNPM (UniProt P52272),-0.008,-0.235 (active),0.022,-0.05,0.015
GOLPH3 (UniProt Q9H4A6),-0.06,-0.06,-0.001,0.023,0.026
GSK3A (UniProt P49840),-0.019,0.265,0.382,0.456,0.014
KARS1 (UniProt Q15046),0.021,-0.011,0.022,-0.026,0.006
KDM6A (UniProt O15550),0.026,-0.299 (active),-0.059,-0.009,-0.02
KBTBD4 isoform 2 (UniProt Q9NVX7),0.025,-0.311 (active),0.012,-0.023,-0.012
GRK2 (UniProt P25098),-0.055,-0.225 (active),0.066,-0.026,-0.006
GIT1 (UniProt Q9Y2X7),-0.043,-0.32 (active),0.009,0.006,-0.005
HNRNPLL (UniProt Q8WVV9),0.009,-0.653 (active),0.035,0.004,0.034
HACE1 (UniProt Q8IYU2),0.183,-0.126,-0.002,0.084,0.012
HMGCL (UniProt P35914),-0.025,-0.226 (active),0.059,0.033,0
HECTD4 (UniProt J3KPF0),0.051,-0.472 (active),-0.003,0.032,0.001
GSK3B isoform 2 (UniProt P49841),0.02,0.253,0.421,0.657,0.05
HDAC6 (UniProt Q9UBN7),-0.039,0.513 (active),0.016,-0.047,0.007
IMPDH1 isoform 6 (UniProt P20839),0.029,-0.897 (active),-0.003,0.004,0.023

# From the supplement of paper PMC10849652
